Several values for one entry are separate records, joined by “and”; a condition that tells them apart may be missing. Equal entries are not always repeated. Records with an inconclusive call do not appear. Some structures have more than one record in an assay (separate samples or runs), and their calls can disagree. Activity calls are given as the source filed them. Unless noted, the call rests on the fitted dose curve; in most records, active means well fitted curve in either direction with a large enough effect (not every such curve was filed as active); inconclusive means small, poorly fitted or top-dose-only effect, or another doubt; inactive means flat fitted curve, though single readings scatter.
Experiments:
[1] = target: Lysosomal acid glucosylceramidase (Homo sapiens) (UniProt P04062); test: Glucocerebrosidase-p2 (AID 348; in the data active means potency below about 10 µM; further: potency means the concentration at half of the fitted maximal effect); conditions: purified GBA, blue fluorogenic substrate, 40 min
Sequence of Lysosomal acid glucosylceramidase (Homo sapiens) (P04062 whole entry, looked up): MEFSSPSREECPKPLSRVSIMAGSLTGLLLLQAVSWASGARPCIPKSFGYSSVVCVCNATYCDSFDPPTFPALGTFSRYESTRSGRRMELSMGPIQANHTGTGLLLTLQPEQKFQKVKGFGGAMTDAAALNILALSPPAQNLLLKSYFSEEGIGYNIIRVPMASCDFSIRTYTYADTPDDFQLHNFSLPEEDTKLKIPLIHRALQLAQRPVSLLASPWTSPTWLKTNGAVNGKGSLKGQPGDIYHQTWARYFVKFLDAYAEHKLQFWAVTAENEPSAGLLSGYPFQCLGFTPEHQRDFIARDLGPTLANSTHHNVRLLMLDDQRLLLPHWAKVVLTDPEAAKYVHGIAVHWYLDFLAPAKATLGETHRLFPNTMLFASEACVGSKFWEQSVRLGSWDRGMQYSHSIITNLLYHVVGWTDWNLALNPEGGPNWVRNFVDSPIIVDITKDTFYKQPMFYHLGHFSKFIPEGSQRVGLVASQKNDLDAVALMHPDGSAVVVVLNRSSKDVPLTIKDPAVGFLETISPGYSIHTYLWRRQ
Method in brief: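 Normal human glucocerebrosidase (0.2 nM) with blue fluorogenic substrate (80 uM final) in citrate/phosphate pH 5.9 with 10mM sodium taurocholate, 0.01% tween-20; 40 min RT, NaOH/glycine stop; fluorescence Ex 365/Em 440; AC50 from a titration from 0.6 nM upwards.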

[2] = target: Cytochrome P450 1A2 (Homo sapiens) (UniProt P05177); test: p450-cyp1a2 (AID 410; calls by dose curve; further: potency means the concentration at half of the fitted maximal effect;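 on activity change, negative = inhibition: -100% = full effect of reference inhibitor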); conditions: recombinant CYP1A2, luciferin-ME demethylation, luminescence; series mostly up to 11.4 µM
Sequence of Cytochrome P450 1A2 (Homo sapiens) (P05177 whole entry, looked up): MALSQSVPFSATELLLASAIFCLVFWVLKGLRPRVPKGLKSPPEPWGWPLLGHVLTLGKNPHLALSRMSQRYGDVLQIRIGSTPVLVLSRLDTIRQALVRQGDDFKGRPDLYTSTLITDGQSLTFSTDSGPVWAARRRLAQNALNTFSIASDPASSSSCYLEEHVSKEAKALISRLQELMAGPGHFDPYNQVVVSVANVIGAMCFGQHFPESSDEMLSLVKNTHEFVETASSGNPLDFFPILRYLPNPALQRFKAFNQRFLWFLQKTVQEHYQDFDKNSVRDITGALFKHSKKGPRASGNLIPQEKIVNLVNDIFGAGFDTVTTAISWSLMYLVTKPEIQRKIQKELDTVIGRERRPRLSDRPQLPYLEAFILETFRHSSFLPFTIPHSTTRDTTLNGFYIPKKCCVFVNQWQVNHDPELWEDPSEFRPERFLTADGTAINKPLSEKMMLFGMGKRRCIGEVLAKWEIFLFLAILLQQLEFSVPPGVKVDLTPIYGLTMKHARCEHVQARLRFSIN
Method in brief: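 Luminescent demethylation readout: Luciferin-ME (100uM, equal to Km) turned over by 20nM CYP1A2 for 60 min at room temperature after NADPH regeneration addition, following 10 min compound preincubation. Normalization used 57 uM furafylline as full inhibition.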

[3] = Stat Signaling Pathway (AID 446); conditions: ME-180 SIE beta-lactamase reporter, IL-6 stimulated, 5 h;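 further: ME-180 cervical cancer cells given 40 pM IL-6 alongside compound; SIE-controlled beta-lactamase reporter measured as 460/530 nm FRET emission ratio; on the % scale 0 is the no-effect control and ±100 the full control effect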
Method in brief: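 FRET read-out (405 nm excitation, 460/530 nm emission) of a beta-lactamase reporter under a STAT-inducible element in ME-180 cervical carcinoma cells. Cells with compound receive 40 pM IL-6 for 5 h. Values are normalised to AC90 stimulation and AC90 JAK-inhibitor controls.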

[4] = target: Glucocorticoid receptor (Homo sapiens) (UniProt P04150); test: GR-GFP Redistribution (AID 450;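 active means compounds whose dose series gives a full or clear partial fitted curve of increased nuclear translocation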; further: potency means the concentration at half of the fitted maximal effect); conditions: U2OS GR-GFP nuclear translocation, laser cytometry, 2 h
Sequence of Glucocorticoid receptor (Homo sapiens) (P04150 whole entry, looked up, the tested form may be a part): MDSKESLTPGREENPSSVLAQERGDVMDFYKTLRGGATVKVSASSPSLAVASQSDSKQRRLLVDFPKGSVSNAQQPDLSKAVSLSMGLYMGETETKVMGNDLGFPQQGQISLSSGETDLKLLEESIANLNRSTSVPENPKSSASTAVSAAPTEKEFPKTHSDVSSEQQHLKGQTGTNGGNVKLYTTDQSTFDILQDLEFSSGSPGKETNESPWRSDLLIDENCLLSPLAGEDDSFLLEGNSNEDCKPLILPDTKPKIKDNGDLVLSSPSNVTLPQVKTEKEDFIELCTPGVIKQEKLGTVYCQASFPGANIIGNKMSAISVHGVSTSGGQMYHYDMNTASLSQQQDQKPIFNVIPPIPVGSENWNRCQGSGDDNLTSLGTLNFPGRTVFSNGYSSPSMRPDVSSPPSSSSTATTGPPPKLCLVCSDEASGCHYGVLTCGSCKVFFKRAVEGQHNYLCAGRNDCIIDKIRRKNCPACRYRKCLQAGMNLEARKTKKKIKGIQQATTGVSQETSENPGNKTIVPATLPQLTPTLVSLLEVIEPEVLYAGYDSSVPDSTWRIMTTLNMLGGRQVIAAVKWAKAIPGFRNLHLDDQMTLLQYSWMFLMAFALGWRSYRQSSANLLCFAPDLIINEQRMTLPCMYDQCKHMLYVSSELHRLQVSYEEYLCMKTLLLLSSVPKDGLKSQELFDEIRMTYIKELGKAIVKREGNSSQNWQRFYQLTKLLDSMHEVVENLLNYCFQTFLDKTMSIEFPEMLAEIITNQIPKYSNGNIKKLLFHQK

[5] = target: Glucocorticoid receptor (Homo sapiens) (UniProt P04150); test: GR-EFC Redistribution (AID 451; calls by dose curve; further: potency means the concentration at half of the fitted maximal effect); conditions: CHO-K1 GR-EFC translocation, beta-gal luminescence, 2 h
Method in brief: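 Translocation of GR-ED fusion to nuclear EA restores b-gal, read by luminescence after 1 h room-temperature detection. Engineered CHO-K1 biosensor cells, 1,000/well, exposed 2 h at 37 C to titrations up to 46 uM final.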

[6] = target: Mitogen-activated protein kinase 10 (Mus musculus) (UniProt Q61831); test: JNK3 AlphaScreen Assay (AID 530); conditions: JNK3 lysate, c-Jun phosphorylation; series mostly up to 11.4 µM;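 further: kinase came from lysate of stimulated human HepG2 cells; signal reports phosphorylation of biotinylated GST-cJun 1-79 at Ser73 with 10 µM ATP; on the % scale 0 is the no-effect control and ±100 the full control effect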
Method in brief: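 qHTS titrations with 15 min compound pre-incubation before adding ATP (10 uM final). Read-out: AlphaScreen of Ser73-phosphorylated biotin-GST-cJun using HepG2 lysate JNK3 activated by IL-1β and TNFα.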

[7] = target: 3',5'-cyclic-AMP phosphodiesterase 4B (Homo sapiens) (UniProt Q07343); test: qHTS Assay for Inhibitors of PDE-IV (AID 607; active means well fitted activation curve with a large enough effect in the main read-out, with a control signal flat, not every such curve was filed as active; further: potency means the concentration at half of the fitted maximal effect); conditions: HEK293 ACTOne CNG channel cells, membrane potential fluorescence; series mostly up to 22.9 µM
Sequence of 3',5'-cyclic-AMP phosphodiesterase 4B (Homo sapiens) (Q07343 whole entry, looked up): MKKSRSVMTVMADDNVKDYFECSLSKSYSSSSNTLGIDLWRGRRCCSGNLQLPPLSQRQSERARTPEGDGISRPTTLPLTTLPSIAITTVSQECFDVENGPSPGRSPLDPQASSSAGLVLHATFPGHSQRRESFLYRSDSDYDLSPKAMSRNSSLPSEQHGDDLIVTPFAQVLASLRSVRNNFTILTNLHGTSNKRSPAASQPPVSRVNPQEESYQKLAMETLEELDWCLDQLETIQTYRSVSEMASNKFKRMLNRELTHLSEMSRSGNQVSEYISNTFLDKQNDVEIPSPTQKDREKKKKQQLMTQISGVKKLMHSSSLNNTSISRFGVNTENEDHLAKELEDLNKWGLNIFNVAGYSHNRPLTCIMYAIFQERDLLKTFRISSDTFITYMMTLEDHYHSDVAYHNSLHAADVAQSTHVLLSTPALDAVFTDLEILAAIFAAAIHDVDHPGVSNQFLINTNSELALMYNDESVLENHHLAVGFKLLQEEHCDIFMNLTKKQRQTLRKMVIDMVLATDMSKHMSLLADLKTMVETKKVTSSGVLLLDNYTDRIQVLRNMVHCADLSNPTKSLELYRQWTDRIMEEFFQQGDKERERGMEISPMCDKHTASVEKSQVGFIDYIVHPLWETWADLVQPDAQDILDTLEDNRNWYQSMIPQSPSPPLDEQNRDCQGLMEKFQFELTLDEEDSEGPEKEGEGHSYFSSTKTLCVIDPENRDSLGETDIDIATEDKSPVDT
Method in brief: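 Cell-based read-out of cAMP via a modified cyclic nucleotide-gated channel and membrane potential dye (535/590 nm) in HEK293 cells expressing PDE4 endogenously. Compounds tested up to 22.9 uM final; 100 uM RO 20-1724 reference.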

[8] = target: Cytochrome P450 3A4 (Homo sapiens) (UniProt P08684); test: qHTS Assay for Activators of Cytochrome P450 3A4 (AID 885; active means well fitted curve in the direction sought with a large enough effect; an effect the other way counts as inactive or inconclusive; further: nearly all actives have a fitted effect of over 65% in size); conditions: recombinant CYP3A4, Luciferin-PPXE luminescence, 60 min; series mostly up to 11.4 µM
Sequence of Cytochrome P450 3A4 (Homo sapiens) (P08684 whole entry, looked up): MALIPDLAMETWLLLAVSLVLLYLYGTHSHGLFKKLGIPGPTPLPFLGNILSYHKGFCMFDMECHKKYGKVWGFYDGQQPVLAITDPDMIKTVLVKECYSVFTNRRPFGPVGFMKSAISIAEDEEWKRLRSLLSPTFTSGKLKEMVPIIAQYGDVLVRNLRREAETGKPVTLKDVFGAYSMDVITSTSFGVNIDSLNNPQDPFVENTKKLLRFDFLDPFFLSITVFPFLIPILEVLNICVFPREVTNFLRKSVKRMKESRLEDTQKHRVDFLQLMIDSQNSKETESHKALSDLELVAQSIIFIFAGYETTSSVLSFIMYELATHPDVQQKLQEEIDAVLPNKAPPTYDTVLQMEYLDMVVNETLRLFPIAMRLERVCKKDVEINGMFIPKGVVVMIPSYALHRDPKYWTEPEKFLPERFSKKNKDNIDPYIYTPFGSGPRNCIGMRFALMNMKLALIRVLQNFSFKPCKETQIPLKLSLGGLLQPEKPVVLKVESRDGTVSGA
Method in brief: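 Luminescent readout of luciferin formed from 25 uM Luciferin-PPXE (KM level) by 20 nM CYP3A4 in 200 mM KPO4, with 60 min NADPH-driven reaction at room temperature after 10 min compound exposure. Ketoconazole (57 uM) defined 100% inhibition.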

[9] = target: Cytochrome P450 2C19 (Homo sapiens) (UniProt P33261); test: qHTS Assay for Inhibitors and Substrates of Cytochrome P450 2C19 (AID 899; active means well fitted curve in the direction sought with a large enough effect; an effect the other way counts as inactive or inconclusive; further: potency means the concentration at half of the fitted maximal effect; nearly all actives have a fitted effect of over 60% in size); conditions: recombinant CYP2C19, luciferin-H EGE luminescence; series mostly up to 11.4 µM
Sequence of Cytochrome P450 2C19 (Homo sapiens) (P33261 whole entry, looked up): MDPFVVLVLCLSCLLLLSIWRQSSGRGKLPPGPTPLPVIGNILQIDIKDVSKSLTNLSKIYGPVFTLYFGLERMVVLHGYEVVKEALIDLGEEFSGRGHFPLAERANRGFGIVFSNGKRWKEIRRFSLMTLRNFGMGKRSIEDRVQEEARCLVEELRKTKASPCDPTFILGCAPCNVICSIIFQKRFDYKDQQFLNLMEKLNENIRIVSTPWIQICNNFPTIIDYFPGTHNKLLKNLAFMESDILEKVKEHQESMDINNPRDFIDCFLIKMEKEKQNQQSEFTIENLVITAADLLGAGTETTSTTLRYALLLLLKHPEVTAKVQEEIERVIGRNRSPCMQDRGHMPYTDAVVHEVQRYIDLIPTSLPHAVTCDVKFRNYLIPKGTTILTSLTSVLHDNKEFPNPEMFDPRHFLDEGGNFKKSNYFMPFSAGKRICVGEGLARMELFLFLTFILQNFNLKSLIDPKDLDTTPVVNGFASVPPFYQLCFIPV
Method in brief: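 5nM enzyme + 10uM Luciferin-H EGE (=KM), 50mM KPO4; cpd pin-transferred, 10 min 37C; NADPH regen, 60 min 37C; stopped w/ luciferin detection reagent, 20 min; luminescence. Normalized to 57uM ketoconazole (AC100).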

[10] = qHTS Assay for Identification of Small Molecule Agonists for Hypoxia Response Element Signaling Pathway (AID 914; active means well fitted activation curve with a large enough effect in the signal ratio, with a control signal flat, not every such curve was filed as active; the % refers to the signal ratio; further: potency means the concentration at half of the fitted maximal effect; on activation: % of control where 0% means no effect); conditions: ME-180 HRE-bla reporter, beta-lactamase ratio, CoCl2, 17 h; activation: stronger effect = higher value
Method in brief: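 qHTS titration; ME-180 HRE-bla cells; EC50 CoCl2 co-treatment, 17 h at 37 degrees Celsius; CCF4 dye, ex 405nm, em 460nm and 530nm; %Activity from ratio; AC50.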

[11] = NFAT Signaling Pathway (AID 444); conditions: Jurkat NFAT-bla M1, carbachol, beta-lactamase ratio, 5 h;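 further: carbachol stimulus at about its EC50 of 1 µM final; on the % scale 0 is the no-effect control and ±100 the full control effect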
Method in brief: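 Read-out: CCF4 FRET ratio (460 nm/530 nm) after 1 h RT dye loading, used for %activity and AC50 from titration series. Cells: Jurkat NFAT-β-lactamase/M1 line, treated with compound plus 1 uM carbachol for 5 h, 37 °C.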

[12] = AP1 Signaling Pathway (AID 357); conditions: ME-180 (cervical carcinoma) AP-1-bla reporter, EGF-induced, beta-lactamase ratio, 5 h;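 further: ME-180 reporter cells stimulated with EGF at its EC50 level; on the % scale 0 is the no-effect control and ±100 the full control effect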
Method in brief: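 In this screen, ME-180 cells in Opti-MEM with 0.5% dialyzed FBS received EC50 EGF and compound titrations for 5 h. AP-1 reporter beta-lactamase was detected via CCF4 ratio, giving AC50 for positive and negative modulators.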

[13] = target: ATP-dependent 6-phosphofructokinase (Trypanosoma brucei brucei) (UniProt O15648); test: qHTS Assay to Find Inhibitors of T. brucei phosphofructokinase: hit validation (AID 492961; active means well fitted curve in the direction sought with a large enough effect; an effect the other way counts as inactive or inconclusive); conditions: T. brucei PFK, ADP-Glo luminescence; series mostly up to 51.4 µM
Sequence of ATP-dependent 6-phosphofructokinase (Trypanosoma brucei brucei) (O15648 whole entry, looked up): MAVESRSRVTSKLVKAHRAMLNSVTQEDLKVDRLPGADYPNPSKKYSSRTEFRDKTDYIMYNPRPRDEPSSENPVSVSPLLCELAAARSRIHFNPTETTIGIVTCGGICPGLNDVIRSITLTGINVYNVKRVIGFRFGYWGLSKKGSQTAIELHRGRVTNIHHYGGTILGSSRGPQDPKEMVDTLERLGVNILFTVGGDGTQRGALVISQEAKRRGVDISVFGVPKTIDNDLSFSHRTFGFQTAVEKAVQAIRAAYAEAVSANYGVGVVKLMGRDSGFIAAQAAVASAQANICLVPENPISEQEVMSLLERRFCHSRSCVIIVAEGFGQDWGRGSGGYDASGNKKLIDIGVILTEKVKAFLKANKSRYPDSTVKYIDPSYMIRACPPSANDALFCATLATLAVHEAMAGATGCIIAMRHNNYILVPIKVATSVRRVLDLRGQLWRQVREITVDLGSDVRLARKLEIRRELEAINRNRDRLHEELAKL
Method in brief: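 In this biochemical qHTS validation, titrated compounds were tested against 1.25 nM PFK with 0.1 mM ATP and 0.5 mM F6P. Percent activity came from controls lacking or containing enzyme.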

[14] = qHTS profiling for inhibitors of Plasmodium falciparum proliferation (AID 504749; active means well fitted curve in the direction sought with a large enough effect; an effect the other way counts as inactive or inconclusive;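 further: 0% = DMSO vehicle and full inhibition = artemisinin control; nearly all actives have a fitted effect of over 60% in size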); conditions: P. falciparum in erythrocytes, SYBR Green DNA, 72 h; at 12.8 µM (top of the series); parasite line A
Method in brief: (§1)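 SYBR Green fluorescence of parasite DNA, read after lysis and overnight dark incubation, measured growth over 72 h in erythrocyte culture at 0.3% parasitemia and 2.5% hematocrit. Data normalised to DMSO and 0.29 uM artemisinin, with plate-drift correction.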

ATS189 = test: as above; conditions: P. falciparum in erythrocytes, SYBR Green DNA, 72 h; series mostly up to 28.7 µM
Method in brief: as §1

CP192 = test: as above; conditions: P. falciparum in erythrocytes, SYBR Green DNA, 72 h; series mostly up to 28.7 µM
Method in brief: as §1

CP201 = test: as above; conditions: P. falciparum in erythrocytes, SYBR Green DNA, 72 h; series mostly up to 28.7 µM
Method in brief: as §1

CP247 = test: as above; conditions: P. falciparum in erythrocytes, SYBR Green DNA, 72 h; series mostly up to 28.7 µM
Method in brief: as §1

[15] = at 7.69 µM (top of the series) unless noted

O=C1C(Cl)=C(Sc2nnc3c4ccccc4c4ccccc4c3n2)C(=O)c2ccccc21
inactive: Potency [1] > 11.4 µM | activity, negative = inhibition [3, 15] -24.6% | Potency [4] > 46 µM | Potency [5] > 9.22 µM | Potency [6] | Potency [7] | Potency [8]
active: Potency [2] 0.398 µM | Potency [9] 1.58 µM

O=c1c(-c2cc(F)cc(F)c2)nc2cnc(N3CCNCC3)nc2n1CCc1ccccc1
inactive: Potency [1] > 11.4 µM | Potency [4] > 9.22 µM | Potency [5] > 46 µM | Potency [7]
active: Potency [2] 20 µM | Potency [10] 3.16 µM

O=C(O)c1c(-c2nccc3ccccc23)[nH]c(-c2ccccc2)c1S(=O)(=O)O
inactive: Potency [1] > 11.4 µM | activity change, negative = inhibition [11, 15] 12% | activity, negative = inhibition [3, 15] -1.38% | Potency [4] > 46 µM | Potency [5] > 9.22 µM | Potency [6] | Potency [7]

CC(C)(C)c1ccc([C@@H](O)CCCN2CCC(C(O)(c3ccccc3)c3ccccc3)CC2)cc1
2 µM (active) and inactive: Potency [7]
inactive: activity change, negative = inhibition ([12]; at 17.2 µM (top of the series)) 2.82% | activity change, negative = inhibition ([12]; at 38 µM (top of the series)) 6.21% | activity change, negative = inhibition ([11]; at 17.2 µM (top of the series)) -18.2% | activity change, negative = inhibition ([11]; at 38 µM (top of the series)) -0.347% | activity, negative = inhibition ([3]; at 17.2 µM (top of the series)) -5.86% | activity, negative = inhibition ([3]; at 38 µM (top of the series)) 9.55% | Potency [4] > 46 µM and > 20.6 µM | Potency [5] > 46 µM and > 20.6 µM | Potency [6] | activation [10] 18.6%

Oc1cc(O)c2c(c1)O[C@@H](c1ccc(O)c(O)c1)[C@H](O[C@@]1(c3cc(O)c(O)c(O)c3)Oc3cc(O)cc(O)c3[C@H](O)[C@@H]1O)C2
inactive: activity change, negative = inhibition [12, 15] 9.41% | Potency [2] | activity change, negative = inhibition [11, 15] 13.8% | activity, negative = inhibition [3, 15] -22.3% | Potency [4] > 46 µM | Potency [5] > 9.22 µM | Potency [6] | Potency [7]

CC(CO)(CO)N=Cc1cc(I)cc(I)c1O
inactive: Potency [1] > 11.4 µM | activity, negative = inhibition [3, 15] -24.6% | Potency [4] > 46 µM | Potency [5] > 9.22 µM | Potency [6] | Potency [7]

CSc1ccc(NC(=O)Nc2cc(C)ccn2)cc1
active: Potency [2] 0.501 µM
inactive: activity change, negative = inhibition [12, 15] 0.23% | activity change, negative = inhibition [11, 15] -18.9% | activity, negative = inhibition [3, 15] -7.77% | Potency [4] > 46 µM | Potency [5] > 9.22 µM | Potency [6] | Potency [7]

C(=C/c1ccccc1)/CN1CCN(C(c2ccccc2)c2ccccc2)CC1
inactive: activity change, negative = inhibition ([12]; at 17.2 µM (top of the series)) -10.7% | activity change, negative = inhibition ([12]; at 38 µM (top of the series)) -3.02% | activity, negative = inhibition ([3]; at 17.2 µM (top of the series)) -6.97% | activity, negative = inhibition ([3]; at 38 µM (top of the series)) 12.7% | Potency [6] | Potency [7] | outcome [13] | activity, negative = inhibition [14] 1.36% | Potency (ATS189) | Potency (CP192) | Potency (CP201) | Potency (CP247)

CC(C)/C(=N/[N+](C)(C)C)c1ccccc1
inactive: activity change, negative = inhibition [12, 15] 3.83% | activity change, negative = inhibition [2] -16.2% [at 2.29 µM] | activity change, negative = inhibition [11, 15] -1.16% | activity, negative = inhibition [3, 15] 0.141% | Potency [4] > 46 µM | Potency [5] > 9.22 µM | Potency [6] | Potency [7]

O=C(NCc1cccnc1)[C@@H]1[C@@H](C(=O)O)[C@H]2CC[C@@H]1O2
inactive: activity change, negative = inhibition [12, 15] 1.51% | Potency [2] | activity change, negative = inhibition [11, 15] 4.54% | activity, negative = inhibition [3, 15] 11.6% | Potency [4] > 46 µM | Potency [5] > 9.22 µM | Potency [6] | Potency [7]

O=C(C[n+]1ccc2ccccc2c1)c1ccc2ccc3ccccc3c2c1
active: Potency [2] 2.51 µM
inactive: activity change, negative = inhibition [12, 15] 0.901% | activity change, negative = inhibition [11, 15] -15.5% | activity, negative = inhibition [3, 15] 0.433% | Potency [4] > 46 µM | Potency [5] > 9.22 µM | Potency [6] | Potency [7]

O=C1C=C(N2CCN(c3ccccn3)CC2)C(=O)c2c(O)ccc(O)c21
inactive: Potency [1] > 11.4 µM | activity, negative = inhibition [3, 15] -4.42% | Potency [4] > 46 µM | Potency [5] > 9.22 µM | Potency [7]

O=C(O)CSc1cc(-c2ccccc2)nc2ccccc12
inactive: activity change, negative = inhibition [12, 15] 4.39% | activity change, negative = inhibition [2] -4.7% [at 2.29 µM] | activity change, negative = inhibition [11, 15] 10.2% | activity, negative = inhibition [3, 15] -6.65% | Potency [4] > 46 µM | Potency [5] > 9.22 µM | Potency [6] | Potency [7]

CN1C[C@H](c2ccccc2)C(O)([C@]2(c3ccccc3)CN(C)C[C@@H](c3ccccc3)C2=O)[C@H](c2ccccc2)C1 (some centres not stated)
inactive: activity change, negative = inhibition [12, 15] 0.442% | Potency [2] | activity change, negative = inhibition [11, 15] -6.86% | activity, negative = inhibition [3, 15] 10% | Potency [4] > 46 µM | Potency [5] > 9.22 µM | Potency [6] | Potency [7]

Cc1cccc(CNc2nc(-c3cccnc3)nc3ccccc23)c1
inactive: Potency [1] > 11.4 µM | Potency [4] > 46 µM | Potency [5] > 46 µM | Potency [6] | Potency [8]
